This is a sample that favours compounds with a hit; in the whole collection about 10% have one here.
BAZ2B inh: blocks human BAZ2B; AlphaScreen BAZ2B-H3K14Ac peptide displacement; Potency, µM (titrated, usually from 114 µM), most hits filed as inhibitors; actives 4.4% (n = 360,000); note: nearly all actives have a fitted effect of over 60% in size
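In this displacement format the biotinylated H3(5-23) peptide acetylated at Lys14 serves as ligand at 50 nM, with BAZ2B at 50 nM in PBS pH 7.4 containing 0.01% Tween-20. Donor and acceptor beads are 10 ug/mL final.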
G9a block: blocks human histone lysine methyltransferase G9a; Potency, µM (titrated, usually from 102 µM), actives largely listed as inhibitors; Q96KQ7; actives 8.8% (n = 350,000); AID 504332; G9a H3K9 monomethylation, AlphaScreen, 2 h; note: nearly all actives have a fitted effect of over 75% in size
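Using a bead-based AlphaScreen, monomethylated H3K9 product from 2 h room-temperature reactions (G9a 20 nM, peptide 500 nM, SAM 20 uM) was detected with 0.5 ug/mL rabbit anti-H3K9me1 antibody.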
JMJD2A Tudor: JMJD2A Tudor domain (human) inhibition; AlphaScreen JMJD2A-Tudor / H3K4me3 peptide binding; Potency, µM (highest dose often 114 µM), usual class: inhibitors; actives 4.4% (n = 390,000); AID 504339; note: nearly all actives have a fitted effect of over 50% in size
HP1b chromo inh: inhibitors of HP1-beta chromodomain binding to methylated histone tails. P83916. AlphaScreen HP1-beta / biotin-H3K9me3 peptide binding. Potency, µM (titrated, usually from 114 µM), hits mostly inhibitors. actives 0.56% (n = 390,000). AID 540317; note: nearly all actives have a fitted effect of over 70% in size
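HP1-beta protein (50 nM final) preincubated 30 min at room temperature with biotinylated H3(1-18)K9me3 peptide (50 nM) in PBS pH 7.4, 0.01% Tween-20, then compound added for 30 min. AlphaScreen streptavidin donor/nickel chelate acceptor beads (10 ug/mL final), 30 min dark, luminescence read.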
CtBP-E1A inh: CtBP/E1A binding inhibition; AlphaScreen GST-E1A/His-CtBP binding, 1536-well; stronger effect = lower value; activity change, % (concentration not given with the values); actives 0.49% (n = 340,000); in the data active = activity change below about -65%; inconclusive = mostly about -30% to -63%
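Homogeneous bead-based format: GST-tagged E1A captured on glutathione donor beads, His-tagged CtBP on nickel acceptor beads; compounds precede bead addition by 2 h at 37 °C.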
Six1-Eya2 inh: Six1/Eya2 interaction inhibition. AlphaScreen GST-Six1/His-Eya2 binding, biochemical; stronger effect = lower value. activity change, % (test concentration not listed). actives 0.56% (n = 360,000). AID 651725; in the data active = activity change below about -65%; inconclusive = mostly about -30% to -63%
Target sequence (O00167 whole entry, looked up): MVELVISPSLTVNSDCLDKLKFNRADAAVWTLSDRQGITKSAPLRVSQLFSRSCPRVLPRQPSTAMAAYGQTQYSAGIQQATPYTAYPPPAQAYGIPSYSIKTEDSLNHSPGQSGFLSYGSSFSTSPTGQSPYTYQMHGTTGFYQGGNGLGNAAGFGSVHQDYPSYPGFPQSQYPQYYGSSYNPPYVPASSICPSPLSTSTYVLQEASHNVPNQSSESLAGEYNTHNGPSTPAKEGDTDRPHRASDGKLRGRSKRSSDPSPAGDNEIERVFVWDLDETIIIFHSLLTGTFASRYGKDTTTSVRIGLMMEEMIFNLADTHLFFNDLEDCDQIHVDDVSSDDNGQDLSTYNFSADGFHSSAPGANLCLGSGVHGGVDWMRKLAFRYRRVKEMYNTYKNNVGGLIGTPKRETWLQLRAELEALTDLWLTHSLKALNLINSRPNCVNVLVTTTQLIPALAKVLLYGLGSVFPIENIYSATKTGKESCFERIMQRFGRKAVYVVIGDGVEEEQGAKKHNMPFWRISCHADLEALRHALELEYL
Target sequence (Q15475 whole entry, looked up): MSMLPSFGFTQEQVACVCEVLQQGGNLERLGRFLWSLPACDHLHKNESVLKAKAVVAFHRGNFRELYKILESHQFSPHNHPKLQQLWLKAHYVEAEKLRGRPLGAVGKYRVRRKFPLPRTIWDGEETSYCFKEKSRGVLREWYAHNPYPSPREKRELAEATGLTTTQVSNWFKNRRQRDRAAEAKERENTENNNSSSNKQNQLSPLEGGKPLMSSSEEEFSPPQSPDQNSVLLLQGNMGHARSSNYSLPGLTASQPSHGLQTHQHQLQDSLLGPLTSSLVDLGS
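AlphaScreen with GST-Six1 and His-Eya2 (5X mix: 250 nM and 500 nM), glutathione donor and nickel acceptor beads; buffer 50 mM Tris pH 8.0, 300 mM NaCl, 1 mM TCEP; 1 h at 37 C in the dark.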
Of the large screens only hits and unclear results are named; the others gave an inactive call. Unless noted, calls come from the whole dose curve; as a rule, active = well fitted inhibition curve with a large enough effect; inconclusive = small, poorly fitted or top-dose-only effect; inactive = no such curve, though single readings can be large or run the other way.

COc1cccc(C(c2sc3ncnn3c2O)N2CCc3ccccc3C2)c1 (stereo not given)	G9a block 7.1µM
O=C1C=C(c2ccc(-c3ccccc3)cc2)C[C@@H](c2ccc3c(c2)OCO3)C1	none
CC(=O)Oc1ccc(C(=O)[C@H]2[C@H]3C(=O)N(c4ccccc4)C(=O)[C@H]3[C@@H]3C=CC=NN32)cc1	G9a block 4.5µM
Oc1c(N=NC(=S)Nc2ccccc2F)c2ccccc2n1Cc1ccc(F)cc1	BAZ2B inh inconclusive, G9a block inconclusive, JMJD2A Tudor inconclusive, HP1b chromo inh inconclusive
COC(=O)c1sccc1NC(=S)N1CCCCC1C (stereo not given)	G9a block inconclusive
COc1cc(Cl)ccc1NC(=O)COc1ccccc1C(=O)N1CCN(c2ccc(O)cc2)CC1	G9a block 10µM, JMJD2A Tudor inconclusive, HP1b chromo inh inconclusive
COc1ccc(CNC(=O)COC(=O)c2cc(C)nc3ccccc23)cc1	none (no result: BAZ2B inh, G9a block)
C/C(=N\NC(=O)Cc1ccccc1)c1ccc(Br)s1	BAZ2B inh inconclusive (no result: G9a block, CtBP-E1A inh)
COc1ccccc1OCCCCNCCO	none
O=C(NCCc1ccccc1)c1ccc(CSc2nc3cccnc3n2Cc2ccccc2F)cc1	BAZ2B inh 14µM, G9a block 2µM, JMJD2A Tudor 5.6µM, HP1b chromo inh 25µM (no result: CtBP-E1A inh, Six1-Eya2 inh)
CCCCNCCOCCOc1ccc(F)cc1	BAZ2B inh 79µM, G9a block 11µM, JMJD2A Tudor 5µM, HP1b chromo inh inconclusive
C=CCn1c(CNC(=O)c2ccco2)nnc1SCC(=O)N1c2ccccc2Sc2ccccc21	BAZ2B inh 79µM, G9a block inconclusive
Cc1ccc(Cl)cc1NC(=O)C1C2CCC(O2)C1C(=O)O (stereo not given)	none
Cc1ccc(S(=O)(=O)C(CNC(=O)C(=O)NCc2ccc(Cl)cc2)c2ccco2)cc1 (stereo not given)	none (no result: CtBP-E1A inh, Six1-Eya2 inh)
CCN(CC)c1ccc(-c2nnc(SCC(=O)Nc3ccccc3C#N)n2-c2ccccc2)cc1	G9a block 10µM
CC(C)(C)c1ccc(C(=O)Nc2cc(-c3nc4ccccc4o3)ccc2Cl)cc1	none (no result: CtBP-E1A inh, Six1-Eya2 inh)
COc1cc([N+](=O)[O-])ccc1NC(=O)NNC(=O)CCc1ccccc1	none
Cn1cnc2c(=O)oc3ccc(S(=O)(=O)N4CCN(c5cccc(Cl)c5)CC4)cc3c21	none (no result: CtBP-E1A inh, Six1-Eya2 inh)
Cc1cc2ncc(S(C)(=O)=O)c(N)n2n1	JMJD2A Tudor 13µM
CC[n+]1c(/C=C/N(C)c2ccccc2)n(-c2ccccc2)c2ccc(-c3nc4ccccc4s3)cc21	G9a block 25µM, JMJD2A Tudor 35µM
CCOc1ccc(Cl)cc1-c1cc(C(=O)Nc2ccc(F)cc2)[nH]n1	none (no result: BAZ2B inh, G9a block, JMJD2A Tudor, HP1b chromo inh)
Cc1cccc(NC(=O)/C=C/c2ccc([N+](=O)[O-])s2)c1	none
CCN(CCNC(=O)c1ccc(C#N)cc1)c1cccc(C)c1	G9a block 12.6µM
CN(C)CCCC1Sc2ccccc2Sc2ccccc21 (stereo not given)	JMJD2A Tudor 20µM, HP1b chromo inh 70.8µM (no result: BAZ2B inh, G9a block)
Cc1oc(-c2nc3ccccc3n2C)cc1C(=O)c1ccccc1	G9a block 10µM, JMJD2A Tudor inconclusive
COc1ccc(S(=O)(=O)N2CCOC2CNC(=O)C(=O)NCCCn2ccnc2)cc1OC (stereo not given)	BAZ2B inh 22µM
COc1ccc(C)cc1NC(=O)Cn1c(=O)nc(-c2ccccc2F)c2cc(Cl)ccc21	none (no result: CtBP-E1A inh, Six1-Eya2 inh)
c1ccc(-c2onc(-c3ccco3)c2-c2ccc3[nH]ccc3c2)cc1	BAZ2B inh inconclusive, G9a block 39.8µM, JMJD2A Tudor inconclusive
COc1ccc([C@]23Cc4cc(OC)c(OC)cc4C(O2)C2=C(CC(C)(C)CC2=O)O3)cc1	none (no result: JMJD2A Tudor, HP1b chromo inh, CtBP-E1A inh, Six1-Eya2 inh)
Cc1occc1C(=O)Nc1ccc(S(=O)(=O)N2CCN(C)CC2)cc1	G9a block 56µM
CC(C)c1ccc(Nc2nc(Nc3ccc(Cl)cc3)nc(N3CCOCC3)n2)cc1	none (no result: BAZ2B inh, G9a block, CtBP-E1A inh, Six1-Eya2 inh)
O=C(O)Cc1cn(Cc2ccc(F)cc2)c2ccccc12	none
COc1cc(C(=O)N2CCC2(C)C(=O)O)cc(OC)c1OC (stereo not given)	none (no result: BAZ2B inh, G9a block, JMJD2A Tudor, HP1b chromo inh)
Cc1cccc(-c2nnc(SCc3nc4ccccc4[nH]3)n2Cc2ccco2)c1	G9a block 50.1µM
CCC1(C)OC(=O)NN(c2ccc(C)cc2)C1(C)O (stereo not given)	none
CC(C)(C)c1nc(SCC(=O)NCc2ccco2)c2ccccc2n1	BAZ2B inh inconclusive, G9a block 50µM
COc1ccccc1Nc1nc(N)nc(CN2CCC(C)CC2)n1	JMJD2A Tudor inconclusive
CCOc1ccccc1NC(=O)CSC1=NN2CCCC(=O)N=C2S1	G9a block 40µM
Cc1ccc2ccc(S(=O)(=O)NCc3ccco3)cc2c1	G9a block 35µM
CC(N)(Cc1ccc(O)c(O)c1)C(=O)O (stereo not given)	G9a block 0.95µM (no result: BAZ2B inh, JMJD2A Tudor, HP1b chromo inh, CtBP-E1A inh, Six1-Eya2 inh)
Cc1ccc(-c2csc(NCCn3c(-c4ccncc4)nc4ccccc43)n2)cc1	G9a block 20µM
O=C(N/N=C/c1ccccc1)c1cccc2ccccc12	none (no result: BAZ2B inh, G9a block)
Cc1ccc(-c2cc(C(=O)NCc3ccco3)c3ccccc3n2)o1	BAZ2B inh 50.1µM, G9a block inconclusive, JMJD2A Tudor 50.1µM
CC(C)NCCCCOc1ccc(Br)cc1Cl	JMJD2A Tudor 32µM (no result: G9a block, CtBP-E1A inh)
COc1ccc(CN2CCC(Cc3ccccc3)CC2)cc1OC	BAZ2B inh inconclusive, G9a block 50µM, JMJD2A Tudor 20µM, HP1b chromo inh inconclusive
Cc1ccc2nc(-c3ccc4c(c3)NC(=O)CO4)cn2c1	none (no result: G9a block)
Cc1cnc(NC(=O)COc2ccccc2Cl)s1	G9a block 56µM
COC(=O)CSc1nnc(NC(=O)C2CC(=O)N(c3ccc(F)cc3)C2)s1 (stereo not given)	G9a block 40µM
COc1ccc(/C=N/n2c(-c3n[nH]c4c3CCC4)n[nH]c2=S)cc1	G9a block 1.6µM, JMJD2A Tudor 10µM

High-throughput results from PubChem BioAssay.
